Measurements as given in PubChem BioAssay (NCATS).
“And” between values parts separate entries of the source, which are not always exact repeats. Equal entries are not always repeated. Results filed as inconclusive are left out. The source made the active and inactive calls. The call rests on the fitted dose curve; in most records, active means well fitted curve in the direction sought with a large enough effect; inconclusive means small, poorly fitted or top-dose-only effect, or another doubt; inactive means no such curve, though single readings can be large; an effect the other way counts as inactive or inconclusive.

What was measured:
CRL-7250 = normal cell line; experiment: Cytotoxic Profiling of Annotated Libraries Using Quantitative High-Throughput Screening (AID 1296008); conditions: Five cell lines viability, CellTiter-Glo ATP luminescence, 48-72 h; max response: hits give low values; further: nearly all actives have a fitted effect of over 60% in size
In short: (§1)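 Cytotoxicity was measured as CellTiter-Glo ATP luminescence, read after 10 min at room temperature. Compound treatment of the cells lasted 48 or 72 hr at 37 degrees Celsius in a qHTS format.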

HEK293 = experiment: as above; conditions: Five cell lines viability, CellTiter-Glo ATP luminescence, 48-72 h; max response: hits give low values
In short: as §1

HaCat [1] = experiment: as above; conditions: Five cell lines viability, CellTiter-Glo ATP luminescence, 48-72 h; max response: hits give low values
In short: as §1

KB-3-1 = experiment: as above; conditions: Five cell lines viability, CellTiter-Glo ATP luminescence, 48-72 h; max response: hits give low values
In short: as §1

NIH3T3 = experiment: as above; conditions: Five cell lines viability, CellTiter-Glo ATP luminescence, 48-72 h; max response: hits give low values
In short: as §1

MCC-13 = experiment: qHTS assay to identify novel small-molecules to repurpose for Merkel cell carcinoma treatment (AID 1296009); conditions: MCC and control cell lines, CellTiter-Glo viability, 72 h; series mostly up to 46 µM; further: nearly all actives have a fitted effect of over 60% in size
In short: (§2)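 Cell viability measured by CellTiter-Glo following 72 hr compound treatment at 37 degree celsius, with NPC and MIPE libraries tested in 8- and 11-point concentration series.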

WaGa = experiment: as above; conditions: MCC and control cell lines, CellTiter-Glo viability, 72 h; series mostly up to 46 µM
In short: as §2

C33A = experiment: Primary qHTS to identify gynecologic anti-cancer compounds using libraries of approved drugs and bioactive compounds (AID 1345084); conditions: Gynecologic cancer cell panel viability, ATPlite luminescence, 48 h; series mostly up to 57.5 µM; further: nearly all actives have a fitted effect of over 55% in size
In short: (§3)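 Cells, 1,000 per well, plated 16 h, then exposed 48 h at 37 C to compounds. Viability by ATPlite luminescence after 15 min at room temperature.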

CASKI = experiment: as above; conditions: Gynecologic cancer cell panel viability, ATPlite luminescence, 48 h; series mostly up to 57.5 µM
In short: as §3

Es-2 = experiment: as above; conditions: Gynecologic cancer cell panel viability, ATPlite luminescence, 48 h; series mostly up to 57.5 µM
In short: as §3

HeLa = experiment: as above; conditions: Gynecologic cancer cell panel viability, ATPlite luminescence, 48 h; series mostly up to 57.5 µM
In short: as §3

Hek293T = experiment: as above; conditions: Gynecologic cancer cell panel viability, ATPlite luminescence, 48 h, control line for the selectivity index; series mostly up to 57.5 µM
In short: as §3

HACAT [2] = experiment: qHTS assay to identify novel small-molecules to repurpose for Merkel cell carcinoma treatment (AID 1296009); conditions: MCC and control cell lines, CellTiter-Glo viability, 72 h; series mostly up to 44.8 µM; further: nearly all actives have a fitted effect of over 60% in size
In short: as §2

UISO = experiment: as above; conditions: MCC and control cell lines, CellTiter-Glo viability, 72 h; series mostly up to 46 µM
In short: as §2

MKL-1 = experiment: as above; conditions: MCC and control cell lines, CellTiter-Glo viability, 72 h; series mostly up to 46 µM
In short: as §2

CAOV3 = experiment: Primary qHTS to identify gynecologic anti-cancer compounds using libraries of approved drugs and bioactive compounds (AID 1345084); conditions: Gynecologic cancer cell panel viability, ATPlite luminescence, 48 h; series mostly up to 57.5 µM; further: nearly all actives have a fitted effect of over 55% in size
In short: as §3

MCC-26 = experiment: qHTS assay to identify novel small-molecules to repurpose for Merkel cell carcinoma treatment (AID 1296009); conditions: MCC and control cell lines, CellTiter-Glo viability, 72 h; series mostly up to 46 µM; further: nearly all actives have a fitted effect of over 60% in size
In short: as §2

MKL-2 = experiment: as above; conditions: MCC and control cell lines, CellTiter-Glo viability, 72 h; series mostly up to 46 µM
In short: as §2
On the % scale 0 is the no-effect control and ±100 the full control effect; potency means the concentration at half of the fitted maximal effect.

CC(=O)c1c(C)c2cnc(Nc3ccc(N4CCNCC4)cn3)nc2n(C2CCCC2)c1=O
inactive: max response (CRL-7250) -3.02% | max response (HEK293) -2.77% | max response (HaCat [1]) 1.14% | max response (KB-3-1) -7.2% | max response (NIH3T3) 3.53% | Potency (MCC-13) | Potency (WaGa) | activity change, negative = cytotoxicity (C33A) 9.39% [at 6.55 µM] | activity change, negative = cytotoxicity (CASKI) 12% [at 6.55 µM] | activity change, negative = cytotoxicity (Es-2) 0.0946% [at 6.55 µM] | activity change, negative = cytotoxicity (HeLa) -1.33% [at 6.55 µM] | activity change, negative = cytotoxicity (Hek293T) 25.4% [at 6.55 µM]

O=C(Cc1ccc(-c2ccc(OCCN3CCOCC3)cc2)cn1)NCc1ccccc1
inactive: outcome (HaCat [1]) | Potency (HACAT [2]) | Potency (CASKI)
active: Potency (CRL-7250) 23.5 nM and 1.3 µM | Potency (HEK293) 14.8 nM and 184 nM | Potency (KB-3-1) 26.4 nM and 731 nM | Potency (MCC-13) 0.0469 µM | Potency (UISO) 46.9 nM | Potency (Es-2) 1.58 µM | Potency (HeLa) 1.58 µM

NC(=O)Nc1cc(-c2cccc(F)c2)sc1C(=O)N[C@H]1CCCNC1
active: Potency (CRL-7250) 4.69 µM and 2.06 µM | Potency (HEK293) 148 nM and 231 nM | Potency (HaCat [1]) 8.33 µM and 1.3 µM | Potency (KB-3-1) 2.09 µM and 1.03 µM | Potency (NIH3T3) 418 nM and 291 nM | Potency (MCC-13) 14.8 µM | Potency (MKL-1) 3.32 µM | Potency (UISO) 4180 nM | Potency (WaGa) 5.26 µM | Potency (C33A) 1.12 µM | Potency (CAOV3) 1.58 µM | Potency (CASKI) 1.78 µM | Potency (Es-2) 0.631 µM | Potency (HeLa) 1.78 µM | Potency (Hek293T) 1 µM

COc1cccc(-c2ccc(NC(=O)C3=C(C(=O)O)CCC3)c(F)c2)c1
inactive: max response (CRL-7250) -3.86% and -6.53% | outcome (HaCat [1]) | max response (KB-3-1) -19.3% | Potency (HACAT [2]) | Potency (MCC-13) | Potency (MCC-26) | Potency (C33A) | Potency (CAOV3) | Potency (CASKI)
active: Potency (HEK293) 7.43 µM and 6.51 µM | Potency (WaGa) 23.5 µM

Cc1ccc(S(=O)(=O)Nc2cc(Cl)ccc2C(=O)Nc2nc(-c3ccccc3)cs2)cc1
active: Potency (HEK293) 11.8 µM
inactive: max response (CRL-7250) 3.55% | outcome (HaCat [1]) | max response (KB-3-1) -7.08% | Potency (HACAT [2]) | Potency (MCC-13) | Potency (MCC-26) | Potency (MKL-1) | Potency (MKL-2) | Potency (WaGa)

Cn1cc(-c2[nH]c3cc(NC(=O)[C@H](N)C4CCCCC4)cc4c3c2C=NNC4=O)cn1
active: Potency (CRL-7250) 1.87 µM and 2.59 µM | Potency (HEK293) 3.32 µM and 5.8 µM | Potency (KB-3-1) 5.9 µM and 4.11 µM | Potency (NIH3T3) 14.8 µM | Potency (UISO) 418 nM | Potency (WaGa) 2.64 µM
inactive: max response (HaCat [1]) -8.38% | Potency (CASKI)

C[C@@H]1CN(CC(=O)Nc2ccc3c(c2)Cc2cccc(-c4cc(=O)cc(N5CCOCC5)o4)c2S3)C[C@H](C)O1
active: Potency (HEK293) 18.7 µM
inactive: max response (CRL-7250) -2.3% | outcome (HaCat [1]) | max response (KB-3-1) -19.5% | Potency (HACAT [2]) | Potency (MCC-13) | Potency (MCC-26) | Potency (MKL-1)

CCn1nnc2c(N3CCOCC3)nc(-c3ccc(NC(=O)Nc4ccc(C(=O)N5CCN(C)CC5)cc4)cc3)nc21
inactive: Potency (MCC-13) | Potency (C33A)
active: Potency (CRL-7250) 65.1 nM | Potency (HEK293) 0.206 µM | Potency (HaCat [1]) 662 nM and 1.16 µM | Potency (KB-3-1) 11.8 nM and 146 nM | Potency (NIH3T3) 0.517 µM | Potency (MKL-2) 10.5 nM | Potency (UISO) 33.2 nM | Potency (CASKI) 0.251 µM | Potency (Es-2) 1.12 µM | Potency (Hek293T) 0.631 µM

COCCOc1ccc2c(c1)ncn2-c1ccc2cccc(N3CCC(N)CC3)c2n1
active: Potency (CRL-7250) 4.69 µM and 8.2 µM | Potency (HEK293) 11.8 µM | Potency (HaCat [1]) 18.7 µM and 16.4 µM | Potency (KB-3-1) 16.6 µM and 11.6 µM | Potency (NIH3T3) 1.48 µM | Potency (MKL-1) 20.9 µM | Potency (UISO) 26400 nM | Potency (WaGa) 20.9 µM | Potency (Es-2) 28.2 µM
